In the library only some 2.2% were active in any assay of this set; here they are far more common.
FMDV inh – blocks foot and mouth disease virus; FMDV antiviral cell-based qHTS; Potency, µM (top dose mostly 57.9 µM), usual class: inhibitors; 1.2% of 410,000 active; AID 1159524; calls by dose curve; tested in HEK293T cells; also: read-out not given here; nearly all actives have a fitted effect of over 45% in size
Vaccinia mCherry – inhibitors of vaccinia virus infection (mCherry reporter signal) | AID 720579 | Vaccinia virus mCherry reporter infection, fluorescence | 0.63% of 310,000 active | Potency, µM (top dose mostly 36.5 µM), actives largely listed as inhibitors; calls by dose curve; tested in A549 cells; also: nearly all actives have a fitted effect of over 35% in size
Giardia FBPA inh – blocks Giardia fructose-bisphosphate aldolase activity | 0.71% of 290,000 active | purified Giardia FBPA | Potency, µM (series often up to 59.6 µM), actives largely listed as inhibitors; active = well fitted inhibition curve with a large enough effect; inconclusive = small, poorly fitted or top-dose-only effect, or effect the other way; also: nearly all actives have a fitted effect of over 55% in size
Target sequence (A8B2U2 whole entry, looked up): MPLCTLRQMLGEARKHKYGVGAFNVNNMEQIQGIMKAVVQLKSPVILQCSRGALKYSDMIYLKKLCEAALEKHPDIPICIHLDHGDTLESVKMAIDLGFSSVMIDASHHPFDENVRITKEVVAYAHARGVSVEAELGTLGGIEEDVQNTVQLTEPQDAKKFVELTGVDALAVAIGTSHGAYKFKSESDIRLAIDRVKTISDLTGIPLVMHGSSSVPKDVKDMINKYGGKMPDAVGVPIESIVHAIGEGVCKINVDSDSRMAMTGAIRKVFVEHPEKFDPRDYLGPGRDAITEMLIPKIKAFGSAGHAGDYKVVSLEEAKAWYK
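40 nM FBPA preincubated 10 min at RT with compound (up to 57.5 uM final), then substrate plus GAPDH/TPI/NAD/arsenate coupling and diaphorase/resazurin added. Fluorescence read after 20 min at RT, 525/598 nm.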
VACV Venus inh – inhibitors of vaccinia virus (Venus reporter); 0.46% of 330,000 active; AID 720580; Vaccinia virus Venus reporter expression, fluorescence; Potency, µM (top dose mostly 36.5 µM), most hits filed as inhibitors; calls by dose curve; tested in A549 cells; also: nearly all actives have a fitted effect of over 30% in size
A number is an active result; . = inactive; ? = inconclusive; / = no result shown; ! = a repeat was not active; [ ] = remark or other dose.

SMILES | FMDV inh | Vaccinia mCherry | Giardia FBPA inh | VACV Venus inh
COC(=O)/C=C/c1cc(F)ccc1S(=O)(=O)Nc1ccccc1 | / | . | / | .
Cc1ccc(S(=O)(=O)N/N=C/c2cccn2-c2ccc(Cl)cc2)cc1 | . | / | . | .
Cc1nc(Nc2ccc(O)cc2)c2c3c(sc2n1)CCCC3 | . | 11.2µM | . | ?
O=C(Nc1ccc([N+](=O)[O-])cc1)Nc1ccc(N2CCOCC2)c2nonc12 | ? | ? | ? | 10µM
COc1cc(=O)n2c(c1C(=O)N(C)Cc1nonc1C)CCN(Cc1ccc(C)cc1C)CC2 | . | . | / | .
Cn1c(=O)n(CCc2ccccc2)c(=O)c2c1nc1n2CCCN1CCc1ccccc1 | ? | / | . | .
O=C(CCCc1c[nH]c2ccccc12)N1CCN(S(=O)(=O)c2cccs2)CC1 | 25µM | / | . | /
COc1ccc(CCN2CCC(Nc3nc4ccccc4n3Cc3ccc(F)cc3)CC2)cc1 | . | 11.2µM | . | 10µM
COc1ccc(CCNC(=O)CN2C(=O)COc3ccc(S(=O)(=O)N4CCCCCC4)cc32)cc1OC | ? | . | / | .
CC1Sc2ccc(S(=O)(=O)N3CCC(C(=O)Nc4ccc(Cl)cc4)CC3)cc2NC1=O (stereo not drawn) | 14.1µM | / | / | /
CCCC(C)C(=O)Nc1ncc(S(=O)(=O)c2ccc([N+](=O)[O-])cc2)s1 (stereo not drawn) | ? | 2.5µM | . | ?
O=C1OC2(CCCCC2)CC2=C1C1O[C@](CCCCN3C(=O)c4ccccc4C3=O)(Cc3ccccc31)O2 | / | / | .[12.9 µM] | /
Cc1cc(C(=O)COC(=O)c2ccccc2Br)c(C)n1CC1CCCO1 (stereo not drawn) | 0.4µM | . | . | .
NCCCNc1nc(N)c([N+](=O)[O-])c(NC2CCCCC2)n1 | ? | ? | . | 3.16µM
CCCN(CCC)c1ccc(/C=C/c2ccnc3ccccc23)cc1 | / | . | / | .
O=C(N/N=C/c1ccc(O)cc1O)/C(=C/c1ccccc1)CCO | . | 11.2µM | . | ?
COc1ccc(N2C(N)=NC(N)=NC2(C)C)cc1 | . | ? | / | 11.2µM
COC(=O)c1cc(=O)n(-c2ccccc2)c(=Nc2ccccc2)s1 | 12.6µM | ? | . | 5.01µM
O=C1CC(c2ccco2)Cc2[nH]c(=O)c(C(=O)Nc3ccccc3)cc21 (stereo not drawn) | / | . | / | .
CC(C)(C)OC(=O)CC[C@@H](C(=O)NCCCCCCCCCCC(=O)N1CCN(C(=O)OC(C)(C)C)CC1)n1cc(CCCCCNC(=O)OC(C)(C)C)nn1 | . | . | / | ?
Cc1sc2ncnc(N3CCC(C(=O)Nc4cc(Cl)ccc4Cl)CC3)c2c1C | . | . | / | .
COc1cc(C)c(CN2C[C@H](Sc3nc4ccccc4[nH]3)C[C@H]2C(=O)N(C)C)cc1C | . | . | / | .
CC(C)S(=O)(=O)N1CCN(c2nc(-c3cccs3)nc3ccccc23)CC1 | / | . | / | .
Cc1cc(C(=O)COC(=O)c2ccccc2O)c(C)n1CC1CCCO1 (stereo not drawn) | 35µM | / | / | /
CN(C)c1ccc(C(I)C(I)c2ccnc3ccccc23)cc1 (stereo not drawn) | / | . | / | .
SMILES | FMDV inh | Vaccinia mCherry | Giardia FBPA inh | VACV Venus inh
CCN1/C(=C\c2ccc3cc(C)ccc3[n+]2CC)Sc2cc(C)c(C)cc21 | ? | / | . | /
CC(C)(C)OC(=O)N(CCc1ccccc1)Cc1ccc(OCc2cccc(NC(=O)C3CC3)c2)cc1 | 22.4µM | . | / | .
CN(CCO)C(=O)c1cn(C2CCCN(Cc3cccc4ccccc34)C2)nn1 (stereo not drawn) | . | . | / | .
O=S(=O)(N1CCN(c2nc(-c3cccs3)nc3ccccc23)CC1)C(F)(F)F | / | . | / | .
C#Cc1cccc(C(=O)NCc2nc(-c3cccc(NC(=O)c4ccccn4)c3)oc2C)c1 | . | . | / | .
CCC[C@H](CN[C@@H](CNC)[C@H](C)CC)NCCc1cc(C(F)(F)F)cc(C(F)(F)F)c1 | ? | ? | . | 20µM
CCc1nc2ccccc2c(C(=O)OCC(=O)Nc2ccc(NC(C)=O)cc2)c1C | 31.6µM | / | / | /

Compound activity deposited in PubChem by National Center for Advancing Translational Sciences (NCATS).
